These results are taken from PubChem BioAssay (EPA / NIEHS).

The structures appear in SMILES notation. Records with an inconclusive call do not appear. The source made the active and inactive calls. The calls were made as follows, unless noted: active = hit-call score of the fitted dose curve at least 0.9, where 1 is the maximum; inactive = score below 0.9.

The nature of assay [1]: CCTE_Shafer_MEA_dev_firing_rate_mean: CCTE's Neural Network Formation Assay for Mean Firing Rate, Shafer Lab (AID 2284031).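 Also: curve fitted for loss of firing so AC50 reflects decreased mean firing rate.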 An outline of the steps: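 Primary rat cortical neurons on 48-well MEA plates, exposed from plating day 0 with dosing renewed on DIV 5 and 9. Mean well firing rate over active electrodes, recorded days 5, 7, 9, 12, summarised as trapezoidal AUC.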
The nature of assay [2]: CCTE_Shafer_MEA_dev_per_burst_spike_percent: CCTE's Neural Network Formation Assay for Percent of Spikes in a Burst, Shafer Lab (AID 2284032).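 Also: fitted as a decrease in burst spike percentage below DMSO baseline.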 The essentials: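 Rat primary cortical neurons on 16-electrode MEA wells, dosed from plating day 0 for 12 days with renewal on DIV 5 and 9; spikes-in-bursts percentage averaged over bursting electrodes, collapsed as AUC across days 5, 7, 9, 12; loss direction versus DMSO.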

Assay [3] is described as follows: CCTE_Shafer_MEA_dev_active_electrodes_number: CCTE's Neural Network Formation Assay for Number of Active Electrodes, Shafer Lab (AID 2284040; active = hit-call score of the fitted dose curve at least 0.9, where 1 is the maximum;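 also: potency for loss of active electrodes versus DMSO so lower counts are hits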). The essentials:
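Primary rat cortical neurons on 16-electrode MEA wells, exposed from day 0 through day 12 with compound renewed at DIV 5 and 9 feeds. Active electrodes (mean firing ≥5 spikes/min) counted at DIV 5, 7, 9, 12; trapezoidal AUC across days, loss-of-signal versus DMSO.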

A short description of assay [4]: CCTE_Shafer_MEA_dev_burst_rate: CCTE's Neural Network Formation Assay for Burst Rate, Shafer Lab (AID 2284042). An outline of the steps: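 Developmental network assay measuring how 12-day exposure of rat cortical neuron cultures alters bursting on extracellular MEA recordings. Values are AUC of well-mean burst rate across four recording days, relative to DMSO vehicle.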

Assay [5] is described as follows: CCTE_Shafer_MEA_dev_bursting_electrodes_number: CCTE's Neural Network Formation Assay for Number of Bursting Electrodes, Shafer Lab (AID 2284043; active = hit-call score of the fitted dose curve at least 0.9, where 1 is the maximum;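 also: potency is for loss of bursting electrodes relative to DMSO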). The essentials: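 Read-out is the per-well number of electrodes bursting at least once every 2 minutes, recorded on days 5, 7, 9 and 12 and collapsed by trapezoidal area under the curve. Cultures were primary rat cortical neurons on MEA plates, treated continuously from plating.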

The nature of assay [6]: CCTE_Shafer_MEA_dev_per_burst_interspike_interval: CCTE's Neural Network Formation Assay for Burst Interspike Interval, Shafer Lab (AID 2284044).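 Also: mean spike spacing inside bursts as AUC over recordings on days 5 7 9 12; potency for a decrease of within-burst interspike interval below DMSO level.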 The essentials:
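Neurons from rat cortex plated onto PEI-coated MEA wells with laminin […] at 1.5 x 10^5 cells/well, then treated from day 0. Media and compound fully replaced on DIV 5 and 9. Extracellular spontaneous firing recorded four times; interspike interval per burst summarised as AUC.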

A short description of assay [7]: CCTE_Shafer_MEA_dev_burst_duration_mean: CCTE's Neural Network Formation Assay for Mean Burst Duration, Shafer Lab (AID 2284045). An outline of the steps: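 Read-out: average first-to-last-spike interval within single-electrode bursts, averaged over bursting electrodes per well, then summarised as area under the curve across days 5, 7, 9 and 12. Developing rat cortical networks were exposed from day 0.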

Assay [8] in a line: CCTE_Shafer_MEA_dev_interburst_interval_mean: CCTE's Neural Network Formation Assay for Mean Interburst Interval, Shafer Lab (AID 2284046).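 Also: well-mean interburst interval of bursting electrodes as AUC over four recording days; curve fitted for decrease in interburst interval relative to DMSO.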 The essentials:
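Network formation assay in primary rat cortical cultures, exposed from DIV 0 to 12. Mean interburst interval per well, integrated as AUC over four recordings.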

Assay [9] is described as follows: CCTE_Shafer_MEA_dev_inter_network_spike_interval_mean: CCTE's Neural Network Formation Assay for Mean Inter-network Spike Interval, Shafer Lab (AID 2284047). An outline of the steps: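 Compound was given at plating to primary rat cortical neurons and renewed with full medium changes on DIV 5 and 9. Extracellular activity was recorded on days 5, 7, 9, 12; AUC values were fitted for loss relative to DMSO control.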

A short description of assay [10]: CCTE_Shafer_MEA_dev_network_spike_number: CCTE's Neural Network Formation Assay for Number of Network Spikes, Shafer Lab (AID 2284048).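 Also: synchronized bursts across electrodes counted on days 5 7 9 12 and integrated as AUC.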 An outline of the steps:
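Developing networks of primary rat cortical neurons are treated over 12 days starting at plating, with media and compound fully replaced on DIV 5 and 9. Network spike counts from four recording days are integrated as trapezoidal AUC.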

A short description of assay [11]: CCTE_Shafer_MEA_dev_network_spike_peak: CCTE's Neural Network Formation Assay for Mean Number of Electrodes in Network Spike, Shafer Lab (AID 2284049).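 Also: fitted for loss of signal meaning fewer electrodes in network spikes than DMSO.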 An outline of the steps:
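Rat cortical primary culture, 1.5 x 10^5 cells/well, 48-well MEA (16 electrodes/well). Dosing day 0 through DIV 12, full media/compound exchange DIV 5, 9. AxIS adaptive spike detection; AUC over days 5/7/9/12; loss-of-signal vs DMSO.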

Assay [12] can be described thus: CCTE_Shafer_MEA_dev_spike_duration_mean: CCTE's Neural Network Formation Assay for Mean Spike Duration, Shafer Lab (AID 2284051).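 Also: mean network spike duration pooled as area under curve over DIV 5 to 12 recordings; potency for a decrease in mean network spike duration versus DMSO.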 An outline of the steps: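 With DMSO as baseline, loss of mean network spike duration was scored from extracellular recordings of rat cortical neurons on MEA plates. Exposure spanned plating to DIV 12; the four recording days were collapsed into one AUC value.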

Assay [13] can be described thus: CCTE_Shafer_MEA_dev_network_spike_duration_std: CCTE's Neural Network Formation Assay for Standard Deviation of Network Spike Duration, Shafer Lab (AID 2284052).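 Also: hits are decreases in network spike duration SD versus DMSO vehicle.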 The essentials:
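Developing networks of rat cortical neurons were exposed over twelve days in vitro on 48-well MEA plates. Trapezoidal AUC of recordings (DIV 5–12) was analysed for signal loss relative to DMSO vehicle.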

The nature of assay [14]: CCTE_Shafer_MEA_dev_per_network_spike_spike_number_mean: CCTE's Neural Network Formation Assay for Mean Number of Spikes in a Network Spike, Shafer Lab (AID 2284053). An outline of the steps:
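First, rat cortical cells (1.5 x 10^5/well) were seeded onto MEA wells; second, dosing began at plating and was refreshed on DIV 5 and 9; finally, network-spike spike counts across DIV 5–12 were summarized as AUC.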

A short description of assay [15]: CCTE_Shafer_MEA_dev_per_network_spike_spike_percent: CCTE's Neural Network Formation Assay for Percent of Spikes in a Network Spike, Shafer Lab (AID 2284054). An outline of the steps: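 Rat primary cortical cultures, 1.5 x 10^5 cells/well on MEA. Continuous compound exposure d0–12, medium/compound renewed DIV 5, 9. Network-spike spike % (0.05 s peak window), AUC over 4 recordings, DMSO baseline.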

The nature of assay [16]: CCTE_Shafer_MEA_dev_LDH: CCTE's Lactate Dehydrogenase Assay for Cytotoxicity in the Neural Network Formation Assay, Shafer Lab (AID 2284068; active = hit-call score of the fitted dose curve at least 0.9, where 1 is the maximum;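 also: exposure for twelve days from plating with re-dosing on DIV 5 and 9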). An outline of the steps: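 Developing rat cortical networks on MEA plates are exposed to compound for 12 days from plating. LDH activity is measured spectrophotometrically, with DMSO as baseline.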
The nature of assay [17]: CCTE_Shafer_MEA_dev_AB: CCTE's Alamar Blue Assay for Cytotoxicity in the Neural Network Formation Assay, Shafer Lab (AID 2284083; active = hit-call score of the fitted dose curve at least 0.9, where 1 is the maximum;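 also: resazurin reduction fluorescence as viability of cultured neurons; twelve days of exposure from plating with re-dosing on DIV 5 and 9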). An outline of the steps:
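Cytotoxicity companion to the developmental MEA: primary rat cortical neurons, 12-day exposure starting day 0, compound refreshed DIV 5 and 9; resazurin fluorescence, fitted against DMSO vehicle.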

Assay [18] is described as follows: CCTE_Shafer_MEA_dev_mutual_information_norm: CCTE's Neural Network Formation Assay for Mutual Information Normalization, Shafer Lab (AID 2284091). An outline of the steps: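 Developing rat cortical networks on 16-electrode MEA wells are treated throughout formation (DIV 0–12). Shared electrode information is recorded four times, converted to area-under-curve, and fitted for decreases against DMSO vehicle.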

Assay [19] in a line: IUF_NPC1a_proliferation_area_72hr: Leibniz Research Institute for Environmental Medicine (IUF) 72-hour Neural Progenitor Cell Proliferation Area Assay (NPC1a) (AID 2284208). The essentials:
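Spheres of 0.3 mm are plated singly in growth-factor medium and exposed from day 0. After three days at 37C and 5% CO2, sphere area is measured by phase contrast imaging, with activity referenced to DMSO.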

The nature of assay [20]: IUF_NPC1_viability_72hr: Viability Assessment at 72 hours in the Leibniz Research Institute for Environmental Medicine (IUF) Neural Progenitor Cell Proliferation Assay (NPC1) (AID 2284209). An outline of the steps: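 Single spheres (0.25-0.35 mm) of human fetal cortex-derived neural progenitor cells were grown in proliferation medium with EGF and FGF at 37C and 5% CO2. They were exposed for 72 h without renewal, and viability was read by alamar blue resorufin fluorescence.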

A short description of assay [21]: CCTE_Mundy_HCI_Cortical_Synap_Neur_Matur_NeuriteSpotCountPerNeuriteLength: CCTE's Synaptogenesis and Neurite Maturation Assay in rat cortical cells for Neurite Spot Count per Neurite Length, Mundy Lab (AID 2284210). The essentials:
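Primary rat cortical neurons, compound exposure DIV 7–12, 288.33 h endpoint. Hoechst, anti-MAP2 and anti-synaptophysin labelling; neurite-associated puncta per neurite length scored by automated imaging relative to DMSO controls.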

Assay [22] is described as follows: CCTE_Mundy_HCI_Cortical_Synap_Neur_Matur_BPCount: CCTE's Synaptogenesis and Neurite Maturation Assay in rat cortical cells for Branch Point Count, Mundy Lab (AID 2284211). An outline of the steps: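 Rat primary cortical cultures, AraC added DIV 5; chemicals dosed DIV 7 through DIV 12. Fixed cells stained for MAP2, synaptophysin and Hoechst; neurite branch points counted by automated high-content imaging, fitted relative to DMSO.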

Assay [23] in a line: CCTE_Mundy_HCI_Cortical_NOG_NeuriteCount: CCTE's Neurite Outgrowth Assay in rat cortical cells for Neurite Count, Mundy Lab (AID 2284212).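 Also: cells fixed about two days after chemical exposure began.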 An outline of the steps:
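Neurite number per cell from high-content imaging of betaIII-tubulin immunostaining, with Hoechst nuclear counterstain.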

The nature of assay [24]: CCTE_Mundy_HCI_Cortical_NOG_NeuriteLength: CCTE's Neurite Outgrowth Assay in rat cortical cells for Neurite Length, Mundy Lab (AID 2284213).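 Also: neurites imaged about 48 to 50 h after chemical exposure began.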 The essentials:
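Neurite length was read by high-content imaging of βIII-tubulin-labelled neurites in rat primary cortical cultures. Activity was fitted relative to DMSO.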

Usually AC50 stands for the midpoint of the concentration-response curve, whichever way the signal moves. In the case of `Cn1nc(C(F)(F)F)c(CS(=O)(=O)C2=NOC(C)(C)C2)c1OC(F)F`, the AC50 is 91.6 µM (active) in assay [1]; 80.9 µM (active) in [2]; 73.6 µM (active) in [3]; 87.5 µM (active) in [5]; 26.3 µM (active) in [6]; 50 µM (active) in assay [11]. Besides, the AC50 in assay [12] is 31.2 µM (active); in [14] it was 50 µM (active); in assay [16], 80.6 µM (active); in [17], 68.9 µM (active); in [19] it was 22.1 µM (active); in [22] it was 15.1 µM (active). Further, the AC50 in assay [23] was 84.9 µM (active); in assay [24], 66.8 µM (active). The result in assay [4], in assay [7], in assay [8], in [9], in assay [10] and in assay [13] was inactive. Also, the outcome in [15], in [18], in assay [20] and in assay [21] was inactive.
